# Screens (PubChem)
# Most compounds without a hit are left out; they make up all but 7.4% or so of the library.
# Rab9 promoter act = qHTS Assay for Rab9 Promoter Activators; Potency, µM (doses to about 9.22 µM), inactives show top-dose activation, negative = inhibition, actives largely listed as activators; Huh7 Rab9 promoter-luciferase reporter, luminescence, 24 h; hit rate 2.8% among 320,000; further: % of control where 0% means no effect; nearly all actives have a fitted effect of over 60% in size
#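 Huh7 reporter line, Rab9 promoter upstream of luciferase. Compound exposure 24 h at 37 °C in reduced-serum medium with 10% FBS. Read-out: luminescence.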
# NPC1 prom act = qHTS Assay for NPC1 Promoter Activators; hit rate 2.4% among 320,000; Huh7 NPC1 promoter luciferase reporter, 24 h; Potency, µM (top dose mostly 9.22 µM), for the others: at the top dose activation, actives largely listed as activators; further: % of control where 0% means no effect; nearly all actives have a fitted effect of over 60% in size
#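 Cells: Huh7 expressing luciferase under the NPC1 promoter, 1500/well. Seeded 2 h, compound added, incubated 24 h at 37 °C. Luciferase reagent, 10 min ambient, then luminescence.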
# FLuc modulator = qHTS profiling assay for firefly luciferase inhibitor/activator using purifed enzyme and Km concentrations of substrates (counterscreen for miR-21 project) | Luciferin 4-monooxygenase (Photinus pyralis), P08659 | Potency, µM (top dose mostly 57.5 µM), without a hit: at the top dose activity change, negative = inhibition, actives largely listed as inhibitors | hit rate 6.9% among 360,000 | purified FLuc, Km substrates, luminescence inhibition;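 further: plate controls were vehicle for no effect and reference inhibitor for full effect; nearly all actives have a fitted effect of over 55% in size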
# Target sequence (P08659 whole entry, looked up): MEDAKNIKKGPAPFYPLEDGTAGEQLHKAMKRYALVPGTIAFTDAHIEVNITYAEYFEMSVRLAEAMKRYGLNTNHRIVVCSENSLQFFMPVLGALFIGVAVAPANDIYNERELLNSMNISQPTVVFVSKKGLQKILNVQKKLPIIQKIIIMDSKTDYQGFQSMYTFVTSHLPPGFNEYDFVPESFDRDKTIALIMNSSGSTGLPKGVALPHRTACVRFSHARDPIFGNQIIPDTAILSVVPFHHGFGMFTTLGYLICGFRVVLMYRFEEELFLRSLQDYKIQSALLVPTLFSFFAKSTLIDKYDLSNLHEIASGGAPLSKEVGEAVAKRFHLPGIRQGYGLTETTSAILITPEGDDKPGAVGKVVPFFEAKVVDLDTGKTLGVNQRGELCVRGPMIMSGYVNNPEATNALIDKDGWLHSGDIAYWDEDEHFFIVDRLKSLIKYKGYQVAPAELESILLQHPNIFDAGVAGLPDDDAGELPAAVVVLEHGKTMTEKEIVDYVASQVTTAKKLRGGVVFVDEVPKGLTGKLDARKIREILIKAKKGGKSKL
#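 Purified P. pyralis luciferase (10nM final) with 10uM D-luciferin and 10uM ATP (Km levels) in 50mM Tris acetate pH 7.5, 10mM Mg acetate, 0.01% Tween-20, 0.05% BSA; qHTS 6-point titration, ~60 µM downward; luminescence read.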
# KinaseGlo FLuc = Counterscreen for Luciferase (Kinase-Glo TM) Inhibition. Luciferin 4-monooxygenase (Photuris pensylvanica), Q27757. AID 1379, 2008. hit rate 0.28% among 200,000. Potency, µM (top dose mostly 38.3 µM), for inactives: at the highest dose activity change, negative = inhibition, most hits filed as inhibitors. Kinase-Glo luciferase, ATP luminescence, 8 min; further: on the % scale 0 is the no-effect control and ±100 the full control effect; nearly all actives have a fitted effect of over 60% in size
#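 Light output from Kinase-Glo luciferase with luciferin and 10 uM ATP in 50 mM imidazole pH 7.2, KCl, MgCl2, Tween 20, BSA; compound pin-delivered, 8-min ambient incubation, then luminescence read.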
# ELG1 genotox = qHTS screen for small molecules that induce genotoxicity in human embryonic kidney (HEK293T) cells expressing luciferase-tagged ELG1. HEK293T ELG1-luciferase reporter, luminescence, 16 h. hit rate 1.3% among 330,000. Potency, µM (top dose mostly 46 µM), for inactives: at the top dose activity change, positive = activation, actives largely listed as activators; further: % of control where 0% means no effect; nearly all actives have a fitted effect of over 60% in size
#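 Genotoxic stress is detected as increased luminescence from luciferase-tagged ELG1 in HEK293T cells, measured with ONE-Glo after a 16 hr treatment at 37 °C.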
# SMN2 splice enh = qHTS Assay for Enhancers of SMN2 Splice Variant Expression; HEK293 SMN2-luciferase splicing reporter, luminescence, 30-36 h; Potency, µM (highest dose often 46.1 µM), for inactives: at the top dose activity change, positive = activation, hits mostly activators; hit rate 2.8% among 210,000; AID 1458, 2008; further: % of control where 0% means no effect; nearly all actives have a fitted effect of over 55% in size
#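 HEK293 cells carry an SMN2 minigene-luciferase reporter in which exon 7 inclusion puts luciferase in frame. Cells were seeded at 2000 cells/well, attached for 10-12 hours, then exposed to compounds for 30-36 hours at 37C before ONE-Glo luminescence.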
# Active calls of the source: *; ? = inconclusive; / = no result given; [ ] = another dose, or the depositor's remark. The call rests on the fitted dose curve; in most records, active means well fitted curve in the direction sought with a large enough effect; inconclusive means small, poorly fitted or top-dose-only effect, or another doubt; inactive means no such curve, though single readings can be large; an effect the other way counts as inactive or inconclusive. Potency means the concentration at half of the fitted maximal effect.
SMILES,Rab9 promoter act,NPC1 prom act,FLuc modulator,KinaseGlo FLuc,ELG1 genotox,SMN2 splice enh
C/C(N)=C(/C#N)C(=O)CSc1nnc(-c2ccc(OC(F)F)cc2)o1,1.3µM*,1.4µM*,2.7µM*,1%,5.8µM*,11µM*
COc1ccc(/C=N/N2C(=O)c3ccccc3C2=O)cc1,-1%,1%,2.1µM*,14µM*,-4%,-1%
COc1cc(Cl)ccc1OCc1cc(C(=O)NC(C)Cc2cnccn2)no1 (stereo not drawn),1.1µM*,2.5µM*,6.7µM*,/,?,/
O=C(c1ccccc1)c1ccc2ccccc2n1,19%,18%,?,-4%,17%,-13%
O=C(Cn1cnc(S(=O)(=O)N2CCOCC2)c1)Nc1ccc(OC(F)(F)F)cc1,-8%,-1%,1%,/,1%,/
CC(C)c1nnc(NC(=O)CC(=O)Nc2ccccc2C(=O)O)s1,3.5µM*,2.5µM*,4.8µM*,-14%,?,-17%
O=C(Nc1ccc(F)cc1F)c1ccc2c(c1)OCCO2,0.63µM*,0.5µM*,4.8µM*,/,?,/
Nc1nc(-c2ccc(Cl)cc2)cn1N,1%,-3%,-8%,3%,-2%,-1%
O=C(Nc1cc(Cl)ccc1N1CCOCC1)c1ccco1,0%,-2%,2%,/,1%,/
NC(=O)C1CCN(c2nc(-c3ccc(C(F)(F)F)cc3)cs2)CC1,/,/,17µM*,/,/,/
COc1ccc(CCNC(=O)CCS(=O)(=O)c2ccc3c(c2)NC(=O)CO3)cc1OC,-2%,-1%,1%,/,1%,/
CCOc1ccc(Cl)cc1S(=O)(=O)N1CCC(C(=O)NC2CC2)CC1,-3%,-4%,1%,/,-2%,/
COc1cccc(C(=O)Oc2ccccc2/C=C\C(=O)c2cc3ccccc3o2)c1,?,2.8µM*,?,-2%,16%,-103%
Cc1ccc(Cc2cn3cc(-c4ccccc4)nc3s2)cc1,/,/,0.15µM*,/,/,2.8µM*
COCC(C)n1c(C)cc(C(=O)Cn2nc(C(=O)O)c3ccccc3c2=O)c1C (stereo not drawn),23%,0%,7.6µM*,1%,?,2%
CC(=O)c1cccc(NC(=O)c2cc(-c3ccco3)nc3ccccc23)c1,-4%,2%,-17%,/,-17%,/
CC(C)c1ccc(/C=C/C(=O)Nc2nncs2)cc1,0.5µM*,0.89µM*,0.76µM*,-2%,?,18µM*
COc1ccc2[nH]c(C(=O)Nc3ccc(C)c(F)c3)cc2c1,?,?,?,/,-6%,/
c1ccc(-c2cc(-c3ccc(N4CCOCC4)cc3)nc3ccccc23)cc1,-1%,1%,15µM*,3%,9%,-7%
COc1ccc2cc(C(=O)CS(=O)(=O)c3ccccc3)c(=O)oc2c1,0%,-11%,0.95µM*,/,?,/
CCCCC(=O)Nc1cccc(OCc2cc(=O)n3ccccc3n2)c1,/,/,-9%,/,/,/
O=C(NCc1ccc2c(c1)OCO2)c1cc(-c2ccccc2)on1,1%,1%,-2%,1%,3%,/
O=C(Nc1ccc(O)cc1)c1c(O)c2c([nH]c1=O)CCCC2,0.56µM*,1.3µM*,6µM*,0%,?,11µM*
Cc1cccc(NC(=O)c2cc3ccccc3oc2=O)c1,1.4µM*,1.1µM*,0.6µM*,/,2.1µM*,/
NCS(=O)(=O)O,/,/,/,-4%[7.66 µM],/,-4%[9.22 µM]
SMILES,Rab9 promoter act,NPC1 prom act,FLuc modulator,KinaseGlo FLuc,ELG1 genotox,SMN2 splice enh
COc1ccc(C(=O)Nc2cc(C)on2)cc1,1.8µM*,2µM*,6.7µM*,-10%,?,13µM*
Cc1[nH]c2ccccc2c1C(=O)COC(=O)C1CCC(=O)N1 (stereo not drawn),1%,2%,4%,-3%,0%,8%
O=C(CSc1nnc(NC(=O)c2ccccc2)s1)NCC1CCCO1 (stereo not drawn),2.8µM*,3.5µM*,4.3µM*,/,?,/
CCCC(=O)N(CCN1CCOCC1)c1nc2cc(C)c(C)cc2s1,2.2µM*,2.5µM*,-12%,/,?,/
O=C(O)C1=C[C@H](c2csc3ccccc23)C[C@H](OCCCCO)O1,12%,1%,-2%,/,6%,/
COc1cccc(C(=O)Nc2ccc(-c3nnc(-c4ccco4)o3)cc2)c1,28%,-4%,0%,-12%,16%,-25%
O=C(c1ccc2c(c1)N(Cc1cccc(Cl)c1)C(=O)c1ccccc1S2)N1CCOCC1,/,/,-3%,/,/,/
CCOC(=O)c1sc(NC(=O)CSc2n[nH]c(CC(C)C)n2)nc1C,-4%,1%,2%,-3%,0%,17%
CN(C)/N=C/c1c(O)ccc2ccccc12,-3%,-2%,?,-4%,0%,-33%
O=C(CS(=O)(=O)Cc1ccccc1)Nc1nc2ccccc2s1,2%,1%,-21%,2%,3%,-9%
O=C1c2ccccc2C(=O)N1c1cccc(-c2csc(Nc3ccc4c(c3)OCO4)n2)c1,29%,18%,2.1µM*,3%,16%,?
COc1cccc(/C=C/C(=O)OCC(=O)N2c3ccccc3NC(=O)C2(C)C)c1,-2%,2%,6%,1%,0%,14%
COc1ccccc1C(=O)COC(=O)c1cc(=O)[nH]c2ccccc12,-1%,-2%,-8%,/,?,/
O=c1c(-c2nc3ccccc3s2)cccn1Cc1ccc(Cl)cc1,?,22%,13µM*,-8%,?,-20%
CCN(CC(=O)Nc1c(F)cccc1F)C(=O)C1CC(=O)N(CCc2ccccc2)C1 (stereo not drawn),-1%,-1%,2%,/,15%,/
CC(C)c1ccc(NC(=O)COc2ccccc2)cc1,?,?,17µM*,/,?,/
Cc1cc(NC(=O)c2ccccc2)no1,?,?,24µM*,/,?,/
COc1cccc(Oc2nnnn2-c2ccccc2)c1,4µM*,?,17µM*,/,?,/
NC(N)=N/N=C/c1cc([N+](=O)[O-])ccc1O,-1%,0%,-2%,4%,2%,-5%
N#Cc1cnc2sc3ccccc3n2c1=N,?,24%,24µM*,-7%,14µM*,17%
Cc1cccc(C)c1NC(=O)CNC(=O)Cc1c[nH]c2ccccc12,-3%,-2%,6%,/,-1%,/
O=C(COC(=O)/C=C/c1cc(Br)ccc1F)NC1CC1,/,/,/,/,0%,/
Cc1ccc(NC(=O)CCc2c(C)nn(-c3ccc(N4CCCCC4)nn3)c2C)cc1F,4µM*,2µM*,3.4µM*,/,?,/
O=C(Cl)c1cccc([N+](=O)[O-])c1,/,/,/,/,/,13%
